This is an account of results in PubChem BioAssay AID1508602 (The Scripps Research Institute Molecular Screening Center, 2020).

“And” between values parts separate entries of the source, which are not always exact repeats. Equal entries are not always repeated. Screen size: about 650,000 compounds; about 6,800 (1%) were called active. Cut-off read from the data, not from the text of the source: active = activation above about 4.9%; inactive = the rest. The full list was thinned out, with actives kept by preference. Some compounds were tested as several samples or in several runs, with calls that do not always agree.

The target of this experiment is G-protein coupled receptor 151 (Homo sapiens) (UniProt Q8TDV0). Kind of experiment: activates the human receptor GPR151, primary screen, cell-based, PathHunter beta-arrestin, luminescence (AID 1508602).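 Note: 0% = median of compound wells and 100% = cells with positive control.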 The settings on record: PathHunter beta-arrestin GPR151 cells, at 11.2 µM, stronger effect = higher value.
G-protein coupled receptor 151 (Homo sapiens), sequence (Q8TDV0 whole entry, looked up): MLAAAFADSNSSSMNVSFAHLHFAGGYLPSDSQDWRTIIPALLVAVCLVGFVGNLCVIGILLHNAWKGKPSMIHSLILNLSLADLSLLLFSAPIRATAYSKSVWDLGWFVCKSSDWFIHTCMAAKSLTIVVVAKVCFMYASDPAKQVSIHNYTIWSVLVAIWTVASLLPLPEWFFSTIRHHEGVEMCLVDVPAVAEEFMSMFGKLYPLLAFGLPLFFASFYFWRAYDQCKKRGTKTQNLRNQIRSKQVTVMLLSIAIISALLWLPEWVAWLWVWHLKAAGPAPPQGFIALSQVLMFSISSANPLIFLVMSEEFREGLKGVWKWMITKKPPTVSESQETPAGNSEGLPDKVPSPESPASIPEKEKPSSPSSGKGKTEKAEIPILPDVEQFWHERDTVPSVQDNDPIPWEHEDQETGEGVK
As for `C=CCc1cc(C)ccc1OCCCn1ccnc1`, the activation was 2.6% (inactive). As for `COCCn1c(C)cc(C(=O)CSc2nnc3scc(-c4ccc(C)cc4)n23)c1C`, the activation was 1.12% (inactive). Under `COc1ccccc1C(=O)CN1CCN(S(=O)(=O)c2ccc(Cl)cc2)CC1` stands 1.49% (inactive); under `NC(=S)N/N=C/c1ccc([N+](=O)[O-])cc1`, -0.328% (inactive) and 5.02% (active); under `CCOc1cc(C2C3=C(CCCC3=O)NC3=C2C(=O)CCC3)ccc1OCc1ccc(F)cc1`, -0.184% (inactive). For `O=C1CCC(CCNCCOc2ccccc2)N1CCc1ccccc1` (stereo not given), the activation was 8.35% (active). Under `CN(CC(=O)Nc1c(F)cccc1F)S(=O)(=O)c1ccc(Cl)cc1` stands 0.4% (inactive); under `COc1cccc(-c2nc3nc(C)c(CCC(=O)NC4CCCC4)c(C)n3n2)c1`, 0.324% (inactive).

In the case of `CCc1cc2c(=O)c(-c3ccc4c(c3)OCCCO4)coc2cc1OC(=O)N1CCOCC1`, the activation was 8.05% (active). To `N#CCCN1c2ccccc2Sc2ccc(C(F)(F)F)cc21` belongs 1.1% (inactive); to `C=CCC(CC=C)(NC(=O)c1ccc([N+](=O)[O-])cc1)c1ccccc1`, 2.8% (inactive); to `CCn1c(SCC(=O)O)nc2sc3c(c2c1=O)CC(C)(C)OC3`, -0.501% (inactive).

For `O=C(COc1ccc([N+](=O)[O-])cc1)Nc1cccc(Br)c1`, the activation is 0.574% (inactive). Under `COc1cccc(OC(=O)c2ccc(F)cc2[N+](=O)[O-])c1` stands -5.87% (inactive); under `COC(=O)C1(C)NC(c2ccc(C)cc2)C2C(=O)N(c3ccc(C)cc3)C(=O)C21` (stereo not given), -0.33% (inactive). `CCOC(=O)Cn1c(CNC(=O)c2ccco2)nc2ccccc21`: the activation was -1.37% (inactive). Under `C/C(=N/N1CCN(Cc2ccc(C)cc2C)CC1)c1ccc([N+](=O)[O-])cc1` stands 9.21% (active); under `COCCNc1nc2nonc2nc1N1CCC(N2C[C@@H](C)O[C@@H](C)C2)CC1`, -0.822% (inactive); under `COc1cccc(-c2nc3cc(NC(=O)c4cncc(Br)c4)ccc3o2)c1`, -0.0884% (inactive). On to `c1ccc(Nc2cc(NCc3ccc4c(c3)OCO4)ncn2)cc1`, for which the activation is -0.773% (inactive). Under `CCC(=O)Nc1ccc(C(=O)c2ccccc2)cc1NC(=O)CC` stands 0.269% (inactive); under `O=C1/C(=C\c2cccs2)SC(=S)N1Cc1ccco1`, -0.646% (inactive); under `COc1ccc(C2=NN(C(=O)CSc3nnc(CNC(=O)c4ccc(S(=O)(=O)N(C)C)cc4)n3C)C(c3ccc(C)cc3)C2)cc1` (stereo not given), 1.11% (inactive). `CCOC(=O)C1=CN(c2ccc(OCC)cc2)C=C(C(=O)OCC)C1c1ccc(OC)cc1`: the activation is 0.997% (inactive).

As to `CCN1C(=O)C(=Cc2ccc(N3CCCC3)cc2C)C(=O)N(CC)C1=S`, the activation is 2.62% (inactive). Under `O=C(NCCc1ccccn1)c1cn2ccsc2n1` stands 0.225% (inactive); under `COCCN(C)Cc1ccc(OCC(O)CN(C)Cc2ccccc2)cc1` (stereo not given), 2.19% (inactive). `CC(Oc1cccc(Cl)c1)C(=O)O/N=C(\N)c1ccncc1` (stereo not given): the activation was -0.652% (inactive). As for `COc1cccc(OC)c1C(=O)Nc1cc(C(=O)O)ccc1C`, the activation was 1.75% (inactive). For `O=C(CN1C(=O)S/C(=C\c2ccc(Cl)s2)C1=O)Nc1ccccc1F`, the activation is 7.92% (active). Consider `Cc1cccc(-n2nc3c(c2NC(=O)CCC2CCCCC2)CS(=O)(=O)C3)c1C`, for which the activation was 5.19% (active). For the molecule `COc1ccc(C2CC(c3ccccc3)n3ncnc3N2)cc1` (stereo not given), the activation was -0.25% (inactive). As for `O=C(Cc1ccccc1)NCc1nnc2n1CCN(Cc1ccc(F)cc1)CC2`, the activation was -0.584% (inactive). Turning to `CCN1C(=O)S/C(=C/c2cccc(C(F)(F)F)c2)C1=O`, the activation is 1.18% (inactive). Take `Cc1ccc(N2C(=O)CC(NCCc3ccccc3F)C2=O)cc1` (stereo not given): the activation is 0.306% (inactive). To `COC(=O)C1(C)NC(c2ccccc2OC)C2C(=O)N(c3ccccc3)C(=O)C21` (stereo not given) belongs 5.08% (active).

`COc1ccccc1C1C(C(=O)Nc2ccc(F)cc2)=C(C)Nc2nc(CCCO)nn21` (stereo not given): the activation was -0.0995% (inactive). Under `COC(=O)c1cnn2c1NCN(Cc1ccccc1Cl)C2` stands 0.44% (inactive); under `O=C(Nc1ccc(-c2ccncc2)cn1)C1COc2ccccc2O1` (stereo not given), -2.03% (inactive).

Regarding `CCC(C)NC(=O)c1sc2nc(C)nc(N3CCCCC3)c2c1C` (stereo not given), the activation was 2.24% (inactive). Consider `O=C(Nc1ccccc1C(F)(F)F)c1cc(S(=O)(=O)N2CCCCCC2)ccc1F`, for which the activation is 0.584% (inactive). Consider `COc1ccc(N/C=C(/C#N)c2nc(-c3ccc(F)cc3)cs2)c(OC)c1`, for which the activation is 1.79% (inactive).

Turning to `CC(C)NC(=O)c1sc(=S)n2c1[nH]c(=O)c1ccc(C(=O)NCCN(C)C)cc12`, the activation was 1.68% (inactive). To `CCOc1ccc(NC(=O)NC(=O)N(C)S(C)(=O)=O)cc1` belongs -0.0562% (inactive). For `CCc1cccc(CC)c1NC(=O)CCS(=O)(=O)c1ccc2c(c1)SCC(=O)N2`, the activation is -0.523% (inactive). To `CN(Cc1ccccc1)C(=O)c1nc2ccc(-c3cn[nH]c3)cc2s1` belongs 5.86% (active); to `COc1ccc(CNC(=O)NCc2ccsc2)cc1`, -0.956% (inactive).

With `CCOC(=O)c1cc2c(C)n(Cc3ccccc3)c(C)c2cc(C(=O)OCC)c1=O`, the activation is -0.0778% (inactive).

Turning to `O=C1CC(c2nc3ccccc3n2CC(O)COc2ccccc2)CN1c1ccccc1` (stereo not given), the activation was 1.94% (inactive).

For `CCOc1ccc(NC(=O)N2CCN(CC)CC2)cc1`, the activation was 5.53% (active). For `CC(=O)N1CCc2c(sc(NC(=O)CCS(=O)(=O)c3ccccc3)c2C#N)C1`, the activation is -0.234% (inactive).

In the case of `Cc1ccc(C(=O)NCc2nc3nc(C)cc(C)n3n2)cc1`, the activation was 0.459% (inactive). Turning to `CCOC(=O)c1sc(NC(=O)CSc2nnc(-c3ccccc3)o2)c(C#N)c1C`, the activation was -0.17% (inactive).

Take `O=C(NCCOc1ccccc1)c1cnc(N2CCN(c3ccccn3)CC2)s1`: the activation is 7.58% (active).

Turning to `COc1ccc(NC(=O)c2sc3ncnc(N4CCCCC4)c3c2C)cc1OC`, the activation is 0.695% (inactive). Under `O=C(COC(=O)C(Cc1c[nH]c2ccccc12)NC(=O)c1ccco1)c1ccc(Br)cc1` (stereo not given) stands 0.0528% (inactive); under `CC(=O)Nc1nnc(CCOCC(C)OCCc2nnc(NC(C)=O)s2)s1` (stereo not given), 5.04% (active). Under `Cc1ccccc1NC(=O)CCS(=O)(=O)c1ccc2c(c1)OCC(=O)N2` stands -0.0759% (inactive); under `CN(C)c1cc(Oc2ccc(=O)[nH]n2)nc(N(C)C)n1`, 0.738% (inactive); under `O=C(NC1CCCCC1N1C(=O)CSC1=O)c1ccccc1F` (stereo not given), 0.048% (inactive).

As for `Cc1ccc(N2C(=O)C3C4c5ccccc5C(CO)(c5ccccc54)C3C2=O)cc1` (stereo not given), the activation is -0.914% (inactive). Consider `COC(CNC(=O)CC(NS(=O)(=O)c1ccc(C)cc1)c1ccco1)OC` (stereo not given), for which the activation is -0.827% (inactive). For the molecule `COc1cc(C2C3=C(CCCC3=O)NC3=C2C(=O)CCC3)cc(Cl)c1O`, the activation was 1.16% (inactive). Under `CCN(CC)C(=O)Cn1cnc2sc(C(=O)NCc3ccc(Cl)cc3)c(C)c2c1=O` stands 0.437% (inactive). On to `O=C(Cn1nnc2ccccc21)N/N=C/c1cccnc1`, for which the activation was 0.99% (inactive). On to `CC(C)c1nc2sc3c(NCCCO)ncnc3c2c2c1COC(C)(C)C2`, for which the activation is 1.25% (inactive). Consider `Cc1ccc(CSCc2nnc(SCC(=O)Nc3nccs3)n2C)cc1`, for which the activation was 0.977% (inactive). To `CCOC(=O)c1ccc2nc(NC(=O)CSc3nc4ccccc4[nH]3)sc2c1` belongs 7.06% (active); to `Cc1nc(NC(=O)CSc2nnc3c(C)cc4cc5c(cc4n23)OCCO5)sc1C`, 0.827% (inactive); to `COc1ccc(CN2CCOc3ccc(C(C)(O)CN(C)C)cc3C2)c(Cl)c1OC` (stereo not given), -0.16% (inactive). In the case of `Cc1ccc2nc(SCc3ccccc3)nc(=O)n2c1`, the activation was 1.52% (inactive). Consider `O=C(NCCOc1ccccc1)c1cnc(Nc2cccnc2)s1`, for which the activation is 0.0811% (inactive). To `O=C(N/N=C/c1ccc([N+](=O)[O-])cc1)c1cccc(I)c1` belongs -0.236% (inactive).

Turning to `OCCC1CN(Cc2ccc3cc(F)ccc3n2)CCN1C1CCCC1` (stereo not given), the activation was 9.5% (active). To `Cc1cc2[nH]c(=O)c(=O)[nH]c2cc1S(=O)(=O)Nc1ccc(Br)cc1F` belongs 1.29% (inactive); to `CCOc1ccc(NC(=O)COc2cc(C)c(Cl)c(C)c2)cc1`, -0.356% (inactive); to `Clc1ccccc1C1C=C(c2ccc(I)cc2)Nc2nnnn21` (stereo not given), 13.5% (active). To `NC(C(=O)N1CCN(C(=O)Nc2ccc3[nH]ncc3c2)CC1)c1cccc(Br)c1` (stereo not given) belongs -1.09% (inactive); to `Cn1c2ccccc2c2nnc(SCC(=O)Nc3ccc(Cl)cn3)nc21`, -1.79% (inactive); to `N#Cc1ccc(C(=O)OCC(=O)Nc2ccc3[nH]c(=O)[nH]c3c2)cc1`, 0.615% (inactive). Under `CC(=O)Oc1cc2c(C(=O)NCCN3CCOCC3)c(C)oc2c2ccccc12` stands 7.59% (active); under `COc1ccc(NS(=O)(=O)c2cc3c4c(c2)CC(=O)N4CCC3)cc1Cl`, 3.82% (inactive). Regarding `COc1cccc(C(=O)Nc2ccc3oc(-c4ccccc4)nc3c2)c1`, the activation is -0.935% (inactive). In the case of `COc1ccc(/C=C(\C#N)C(=O)Nc2ccc(F)cc2)c(OC)c1`, the activation was 6.94% (active). As for `COc1ccc(CC2(CCC(=O)NCCCn3ccnc3)CCC(=O)N2)c(F)c1` (stereo not given), the activation is -0.719% (inactive).

For the molecule `COc1cccc(C(=O)COC(=O)c2c3c(nc4ccccc24)CCCC3)c1`, the activation is 1.21% (inactive). To `COc1cccc(CCNC(=O)CCc2nnc(COc3ccccc3)o2)c1` belongs -0.583% (inactive); to `Cc1ccc2c(c1)N(CC(=O)N1CCC(C)CC1)C(=O)c1cccnc1O2`, 5.35% (active); to `O=C(c1cc(COc2ccc3ncccc3c2)on1)N1C[C@@H]2CCC[C@H]1C2`, 0.767% (inactive).

For the molecule `Cc1c(NC(=O)c2nn3c(C(F)(F)F)cc(-c4ccc(Cl)cc4)nc3c2Cl)c(=O)n(-c2ccccc2)n1C`, the activation was -1.62% (inactive).
